In the supplement of paper PMC6555819:

Key:
Experiment in all cases: PBM binding z-score (relative to random genomic background probes); higher = stronger binding; sequences stand for … in GC…GCGATTGACAGCGTAGAATGAAGG
[1] = test system: FXR:RXRa (NR concentration 270 nM, RXRa partner concentration 90 nM)
Procedure, shortened: (§1)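 Binding z-scores take random background probes as their reference. They come from custom Agilent 4×180K protein-binding microarrays incubated 1 h with ligand-free nuclear receptor dimers, with antibodies against each partner (one per run) detecting binding. Scanned fluorescence was regression-normalized.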

[2] = test system: LXRa:RXRa (NR concentration 270 nM, RXRa partner concentration 90 nM)
Procedure, shortened: as §1

[3] = test system: LXRa homodimer (NR concentration 270 nM)
Procedure, shortened: as §1

[4] = test system: LXRb:RXRa (NR concentration 270 nM, RXRa partner concentration 90 nM)
Procedure, shortened: as §1

[5] = test system: LXRb homodimer (NR concentration 270 nM)
Procedure, shortened: as §1

[6] = test system: PPARa:RXRa (NR concentration 270 nM, RXRa partner concentration 90 nM)
Procedure, shortened: as §1

[7] = test system: PPARg:RXRa (NR concentration 180 nM, RXRa partner concentration 90 nM)
Procedure, shortened: as §1

[8] = test system: PPARg:RXRa 270nM:90nM, anti-RXR (NR concentration 270 nM, RXRa partner concentration 90 nM)
Procedure, shortened: as §1

[9] = test system: PPARg:RXRa 30nM:10nM, anti-RXR (NR concentration 30 nM, RXRa partner concentration 10 nM)
Procedure, shortened: as §1

[10] = test system: PPARg:RXRa 90nM:30nM, anti-RXR (NR concentration 90 nM, RXRa partner concentration 30 nM)
Procedure, shortened: as §1

Sequence	PBM binding z-score [1]	PBM binding z-score [2]	PBM binding z-score [3]	PBM binding z-score [4]	PBM binding z-score [5]	PBM binding z-score [6]	PBM binding z-score [7]	PBM binding z-score [8]	PBM binding z-score [9]	PBM binding z-score [10]
ACAGACAGGTAATGAAGGTAACTCAGGCTATCAT	0.224	0.251	0.0515	0.0112	0.161	0.173	0.58	-0.0336	-0.0735	-0.327
CAGCCTAGGGCAGGGCCAGTATAGGAGGAACGTT	-0.713	-0.785	-0.921	-1.11	-1.4	-0.747	-0.037	-0.861	-0.884	-1.24
CCTAGCAGGCCAATCTGGCTCACTCAAGGCTTGA	-0.716	-0.911	-0.459	-0.999	-0.737	-0.434	-0.54	-0.642	-0.916	-1.12
ATCTCTAGGTAAGACTCAGTTCAGTGATGAACGC	0.343	0.402	0.634	0.249	0.676	0.268	0.294	0.427	0.243	0.302
AGTCGAAGTTCATCTAGGTAACGTAAGATATGCT	2.95	2.8	1.21	1.62	0.0848	2.8	1.9	2.32	0.883	1.66
GGTCGGAGGACAAGGTCAGAGCTTTGTCCGTAGA	2.18	1.7	-0.109	1.42	-0.689	2.43	0.581	1.58	-0.506	0.714
CCCACTGGGGCAGAAAGGTTACCATACCATCCGG	0.135	0.483	-0.148	0.675	-0.892	2.12	2.04	2.59	0.549	2.22
ATATGTAAGTTAAGGGTCATTCAGGTTGGTTCGC	4.42	4.64	3.27	4.11	1.56	5.03	6.82	7.16	6.71	7.81
TAGCCTAGGTCATGCCGGCCAGTATAGTGTCGGC	3.44	2.68	0.0179	1.57	-0.0168	3.07	1.99	2.08	0.0348	1.34
CAAACTAGGTCAAGAGGTGAAAGTCCGCTTCCCG	5.13	3.89	0.764	2.66	0.24	5.8	8.82	7.36	5.81	7.88
ACTAGTTGGTCAGCTGAGGTTACACACAATTCGG	1.56	0.761	0.139	1.29	0.188	1.42	0.989	0.496	0.134	0.586
TCTTGTAGATCAACAGGAGTTTAAGAAAGATCGA	-0.268	0.229	-0.339	-0.131	-0.759	0.604	0.0426	1.19	2.22	1.87
ATATGGAGGTTACATCCGGGTCATTCAGGCTATG	2.99	5.32	1.94	3.8	0.764	3.79	3.01	2.85	0.871	1.91
ATCGAAAGGTCGACGAGGTGAGTTTACACCGTTT	4.66	3.45	0.17	2.95	0.407	4.71	2.73	3.1	0.726	2.05
CAAACTAGGTCACCGGAAGGTTAAAGTCCGCATG	5.17	4.53	1.89	3.61	0.743	5.67	9.32	7.58	5.78	7.27
CGTCCAAGGTCATAGGATGTCAGTGAAGACAGAT	7.4	5.86	1.1	4.02	0.568	5.6	4.69	5.42	1.9	3.95
TCTTGTAGATCAAGCAGGTTAAGTAAGCCTGAGT	0.318	0.3	-0.426	0.29	-0.426	0.576	-0.618	1.2	2.3	1.78
ACTAGCACGCCAAGGGTCACTCAAGATTAGTCCG	2.79	3.15	0.382	3.1	-0.324	3.64	2.48	3.7	1.47	3.3
TCTATTAGTTGATTAGGGCAATCGAAACAGCGGA	0.665	0.828	0.306	0.766	0.542	0.871	0.0917	2.06	3.7	2.93
AATACATGGTCATCGTAGGCCAGAGTACGCACAG	0.0777	0.702	0.0647	-0.141	-0.0432	0.289	1.22	0.533	0.2	0.514
CCTACTGGGCCATCAGGTCATTCATATCAACGTT	1.41	1.28	1.89	1.61	-0.0742	2.72	2.7	3.47	1.16	2.86
ACATACGGGTCAACGAGGTTATAGCACGCGTATA	5.59	4.74	0.827	3.97	0.73	5.39	5.65	4.94	1.99	3.86
ATGTCTAGGTAACCAAGTTCAGTGAATGCCGAAC	0.425	0.708	0.547	0.184	0.286	1.08	0.622	0.664	-0.0406	0.432
